# According to the supplement of paper PMC4683952:
# Where a name gives a salt, the structure may show the parent alone. Screen size: about 1,200 compounds; about 50 (4%) showed activity. Many of the other results were omitted from the sample, so actives are more common in it than they were. Values without a mark were called inactive. Cut-off read from the data, not from the text of the source: all actives reach 1.3 or more but so do some inactives.
# Tested on: Lgr5 (MarsCy1-Lgr5-EGFP, U2OS)
# Test: cell-surface Lgr5 expression (SCi1 fluorescence, background-subtracted) relative to WT DMSO (fold of DMSO control); higher = more Lgr5 at the plasma membrane, active = hit call of the paper
# Conditions: U2OS MarsCy1-Lgr5-EGFP stable; treatment time: overnight; 16 µM; library: Johns Hopkins Clinical Compound Library
row,SMILES,cell-surface Lgr5 expression
1,NC(CCC(=O)O)C(=O)O (racemic) [DL-Glutamic acid monohydrate],0.692
2,NC(=O)N[C@@H](CCC(=O)O)C(=O)O [Carglumic acid (N-Carbamyl-L-Glutamic Acid)],1.08
3,C=CC(N)CCC(=O)O (stereo unspecified) [Vigabatrin],1.52 (active)
4,OCc1ccccc1O[C@@H]1O[C@H](CO)[C@@H](O)[C@H](O)[C@H]1O [Salicin],1.17
5,c1ccc(CN(CC2=NCCN2)c2ccccc2)cc1 [Antazoline phosphate salt],1.28
6,CC(C)COCC(CN(Cc1ccccc1)c1ccccc1)N1CCCC1 (stereo unspecified) [Bepridil],1.31 (active)
7,c1ccc(CN(CC2=NCCN2)c2ccccc2)cc1 [Antazoline],1.21
8,Nc1c(Br)cc(Br)cc1CN[C@H]1CC[C@H](O)CC1 [Ambroxol hydrochloride],1.54 (active)
9,O=C1OC(c2ccc(O)cc2)(c2ccc(O[C@@H]3O[C@H](C(=O)O)[C@@H](O)[C@H](O)[C@H]3O)cc2)c2ccccc21 (stereo partly drawn) [Phenolphthalein beta-D-glucuronide sodium salt],1
10,NCCC[C@H](N)C(=O)O [L-Ornithine],0.718
11,[K+].[OH-] [Potassium hydroxide],1.11
12,CN1C(CCl)Nc2cc(Cl)c(S(N)(=O)=O)cc2S1(=O)=O (stereo unspecified) [Methyclothiazide],0.905
13,C=CCSCC1Nc2cc(Cl)c(S(N)(=O)=O)cc2S(=O)(=O)N1 (stereo unspecified) [Althiazide],1.27
14,NS(=O)(=O)c1cc2c(cc1Cl)NC(C(Cl)Cl)NS2(=O)=O (stereo unspecified) [Trichlormethiazide],1.44 (active)
15,CNCC(O)c1ccc(OC(=O)C(C)(C)C)c(OC(=O)C(C)(C)C)c1 (stereo unspecified) [Dipivefrin HCl],1.42 (active)
16,CC(C)(C)NCC(O)c1ccc(O)c(CO)c1 (stereo unspecified) [Albuterol (Salbutamol)],1.22
17,CNC[C@H](O)c1cccc(O)c1 [L-Phenylephrine hydrochloride],0.598
18,CCC(C)C(C(=O)OCC[N+](C)(CC)CC)c1ccccc1 (stereo unspecified) [Valethamate bromide],1.1
19,"CCN(CC)C(=S)S [Ditiocarb (Diethyldithiocarbamic acid sodium, thiocarb)]",1.05
20,CCN(CC)Cc1cc(Nc2ccnc3cc(Cl)ccc23)ccc1O [Amodiaquin],1.47
21,CCN(CC)CCCC(C)Nc1ccnc2cc(Cl)ccc12 (stereo unspecified) [Chloroquine diphosphate salt],1.53
22,O=C(OCC(O)CO)c1ccccc1Nc1ccnc2cc(Cl)ccc12 (stereo unspecified) [Glafenine],1.63 (active)
23,CN(CCO)CC(O)Cn1cnc2c1c(=O)n(C)c(=O)n2C (stereo unspecified) [Xanthinol niacinate (Xanthinol Nicotinate)],1.05
24,"O=Cc1cc(Br)cc(Br)c1O [3,5-Dibromosalicylaldehyde]",1.17
25,CNCCCN1c2ccccc2CCc2ccccc21 [Desipramine],1
26,CNCCCC12CCC(c3ccccc31)c1ccccc12 [Maprotiline],1.32 (active)

row,SMILES,cell-surface Lgr5 expression
1,CNCCCC1c2ccccc2C=Cc2ccccc21 [Protriptyline],0.38
2,COc1cc(C2Oc3cc([C@H]4Oc5cc(O)cc(O)c5C(=O)[C@@H]4O)ccc3OC2CO)ccc1O (stereo partly specified) [Silibinin],1.08
3,COc1cc(C2Oc3cc([C@H]4Oc5cc(O)cc(O)c5C(=O)[C@@H]4O)ccc3OC2CO)ccc1O (stereo partly specified) [Silibinin (Silybin)],1.23
4,"Oc1c(Cl)cc(Cl)c2cccnc12 [Chloroxine (5,7-Dichloro-8-hydroxyquinoline)]",0.97
5,Cc1c(N(C)C)c(=O)n(-c2ccccc2)n1C [Aminopyrine (4-Dimethylamino-antipyrine)],1.14
6,Cc1c(N(C)C)c(=O)n(-c2ccccc2)n1C [Aminopyrine (4 Dimethylamino antipyrene)],0.932
7,Cc1cc(OS(=O)(=O)O)c2ccccc2c1OS(=O)(=O)O [Menadiol disulfate disodium salt trihydrate],0.856
8,O=C(O)c1cc(S(=O)(=O)O)ccc1O [Sulfosalicylic acid (5-Sulfosalicylic acid dihydrate)],1.11
9,NC[C@H](O)c1ccc(O)c(O)c1 [Arterenol (Norepinephrine)],1.3 (active)
10,CCC(NC(C)C)C(O)c1ccc(O)c(O)c1 (stereo unspecified) [Isoetharine mesylate],1.19
11,NC[C@H](O)c1ccc(O)c(O)c1 [Norepinephrine],1.26
12,CNC[C@H](O)c1ccc(O)c(O)c1 [Epinephrine],1.57
13,Cc1ncc(CO)c(CN)c1O [Pyridoxamine dihydrochloride],0.999
14,"Cc1ncc(CO)c(CN)c1O [Pyridoxamine, Dihydrochloride]",1.02
15,CCCCc1nc(Cl)c(CO)n1Cc1ccc(-c2ccccc2-c2nnn[nH]2)cc1 [Losartan],0.915
16,C[C@@H]1[C@H](O)[C@@H](C)/C=C/C=C/C=C/C=C/C=C/C=C/C=C/[C@H](O[C@@H]2O[C@H](C)[C@@H](O)[C@H](N)[C@@H]2O)C[C@@H]2O[C@](O)(C[C@@H](O)C[C@@H](O)[C@H](O)CC[C@@H](O)C[C@@H](O)CC(=O)O[C@H]1C)C[C@H](O)[C@H]2C(=O)O [Amphotericin B],0.802
17,C[C@@H]1CCC[C@H](C)N1NC(=O)c1ccc(Cl)c(S(N)(=O)=O)c1 [Clopamide],1.3
18,CC(=O)O[C@]1(C(C)=O)CC[C@H]2[C@@H]3C=C(Cl)C4=CC(=O)[C@@H]5C[C@@H]5[C@]4(C)[C@H]3CC[C@@]21C [Cyproterone acetate],1.25
19,CC(=O)O[C@]1(C(C)=O)CC[C@H]2[C@@H]3C[C@H](C)C4=CC(=O)C=C[C@]4(C)[C@@]3(F)[C@@H](O)C[C@@]21C [Fluorometholone acetate],1.31 (active)
20,CCCC(=O)O[C@]1(C(=O)CCl)[C@H](C)C[C@@H]2[C@@H]3CCC4=CC(=O)C=C[C@]4(C)[C@]3(F)C(=O)C[C@@]21C [Clobetasone butyrate],1
21,CC(=O)OCC(=O)[C@@]12OC(C)(C)O[C@@H]1C[C@H]1[C@@H]3C[C@H](F)C4=CC(=O)C=C[C@]4(C)[C@@]3(F)[C@@H](O)C[C@@]12C [Fluocinolone acetonide 21-acetate],1.6 (active)
22,CC(=O)OCC(=O)[C@@]1(OC(C)=O)[C@@H](C)C[C@H]2[C@@H]3C[C@H](F)C4=CC(=O)C=C[C@]4(C)[C@@]3(F)[C@@H](O)C[C@@]21C [Diflorasone diacetate],1.67 (active)
23,CC(=O)O[C@]1(C(C)=O)CC[C@H]2[C@@H]3C[C@H](C)C4=CC(=O)CC[C@]4(C)[C@H]3CC[C@@]21C [Medroxyprogesterone acetate],1.2
24,CC(=O)OCC(=O)[C@@]12OC(C)(C)O[C@@H]1C[C@H]1[C@@H]3CCC4=CC(=O)C=C[C@]4(C)[C@@]3(F)[C@@H](O)C[C@@]12C [Triamcinolone acetonide acetate],1.26
25,CCCC(=O)O[C@]1(C(=O)COC(C)=O)CC[C@H]2[C@@H]3C[C@H](F)C4=CC(=O)C=C[C@]4(C)[C@@]3(F)[C@@H](O)C[C@@]21C,1.57 (active)
